A selection: hits, their analogues and other compounds. The true share with any hit is near 0.99%.
AmpC inh detg: inhibitors of E. coli AmpC beta-lactamase with detergent; P00811; AmpC hydrolysis of nitrocefin, absorbance 480 nm, 0.01% Triton; Potency, µM (series often up to 114 µM), usual class: inhibitors; 370,000 tested, 0.041% active; AID 485294; active means well fitted curve in the direction sought with a large enough effect; inconclusive means small, poorly fitted or top-dose-only effect, or another doubt; inactive means no such curve, though single readings can be large; an effect the other way counts as inactive or inconclusive; further: nearly all actives have a fitted effect of over 25% in size
Target sequence (P00811 whole entry, looked up): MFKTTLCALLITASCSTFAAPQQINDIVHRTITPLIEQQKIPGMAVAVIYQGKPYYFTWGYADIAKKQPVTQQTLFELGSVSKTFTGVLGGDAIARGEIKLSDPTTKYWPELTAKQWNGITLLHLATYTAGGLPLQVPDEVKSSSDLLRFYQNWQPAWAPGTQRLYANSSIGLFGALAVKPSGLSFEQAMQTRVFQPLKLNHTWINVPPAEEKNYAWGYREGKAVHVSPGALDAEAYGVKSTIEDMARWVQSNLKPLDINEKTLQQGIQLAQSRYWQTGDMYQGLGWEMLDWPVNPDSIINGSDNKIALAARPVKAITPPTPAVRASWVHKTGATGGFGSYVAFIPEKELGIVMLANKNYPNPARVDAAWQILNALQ
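20 mM phosphate pH 7.0 + 0.01% (detergent screen) or 0.0001% Triton X-100; 5.3 nM AmpC reagent; cpd preinc 15 min RT; nitrocefin (800 uM stock) to start; A480 q20 s × 4 min; Activity was normalised to no-enzyme and no-compound control wells.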
NS1 function inh: influenza NS1 inhibition; Potency, µM (top dose mostly 46.1 µM); 270,000 tested, 0.4% active; further: actives are rising curves; nearly all actives have a fitted effect of over 50% in size
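Growth recovery, yeast-based: influenza A NS1 expressed in S. cerevisiae causes slow growth, and suppressors are detected by OD600. The parent strain without NS1 is used as positive control.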
AMA1 RON2 block: disrupts binding of P. falciparum AMA1 to RON2 | AlphaScreen AMA1-biotinylated RON2 peptide binding | Potency, µM (series often up to 58.2 µM), usual class: inhibitors | 360,000 tested, 0.2% active | AID 720542; active means well fitted curve in the direction sought with a large enough effect; inconclusive means small, poorly fitted or top-dose-only effect, or another doubt; inactive means no such curve, though single readings can be large; an effect the other way counts as inactive or inconclusive; further: nearly all actives have a fitted effect of over 45% in size
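AMA1 (3D7) with his tag at 25 nM final met compounds first, then biotinylated RON2 peptide at 25 nM; detection used donor plus acceptor beads, 10 µg/mL apiece, read by AlphaScreen after 30 min at room temperature.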
AmpC no deterg: AmpC beta-lactamase inhibition without detergent | 330,000 tested, 0.52% active | AID 485341 | Potency, µM (series often up to 57.1 µM), usual class: inhibitors | P00811 | AmpC nitrocefin hydrolysis, absorbance 480 nm, 0.0001% Triton; active means well fitted curve in the direction sought with a large enough effect; inconclusive means small, poorly fitted or top-dose-only effect, or another doubt; inactive means no such curve, though single readings can be large; an effect the other way counts as inactive or inconclusive; further: nearly all actives have a fitted effect of over 20% in size
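AmpC (5.3 nM in the dispensed reagent) in 20 mM phosphate pH 7.0 with 0.01% (detergent screen) or 0.0001% Triton X-100 was preincubated with compounds for 15 min at room temperature. Nitrocefin was then added from an 800 uM solution, and hydrolysis was followed at 480 nm.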
SARS PLpro yeast: inhibitors of SARS-CoV papain-like protease in yeast; 330,000 tested, 0.19% active; S. cerevisiae expressing SARS-CoV PLpro, growth rescue; Potency, µM (highest dose often 32.9 µM), hits mostly activators; AID 485353; further: nearly all actives have a fitted effect of over 55% in size
Flu NS1 inh: validation of influenza NS1 protein function inhibitors; shares compounds with NS1 function inh; influenza NS1 function cell assay, 15-point titration; activity change, negative = inhibition, % at 32.9 µM; 1,400 tested, under 10 active; AID 492980
Flu PR8 replic: influenza virus titer reduction, NS1 project. shares compounds with NS1 function inh. MDCK infected influenza A/PR/8/34, virus titer TCID50; active compounds read low. virus titer (log TCID50), log10 TCID50 at 5 µM. 95 tested, 30% active; call rule not given here
Of the large screens only hits and unclear results are named; the others gave an inactive call (follow-up assays come after a bar, where shown). Unless noted, the call rests on the fitted dose curve.

O=S(=O)(Nc1ccc(O)c(Sc2nc3ccccc3s2)c1)c1cccc2ccccc12	NS1 function inh 20µM, SARS PLpro yeast inconclusive | Flu NS1 inh inactive
O=C(COc1ccc(Cl)cc1Cl)N1CCN(C(=O)c2ccco2)CC1	NS1 function inh inconclusive | Flu NS1 inh inactive
CC1(OC(=O)c2cccs2)C(=O)C=C2C=C3CCCN3C=C2C1=O (stereo not given)	NS1 function inh inconclusive, AMA1 RON2 block inconclusive | Flu NS1 inh inactive
Cc1ccc(-c2cc(C(=O)Nc3ccc(S(=O)(=O)Nc4nc(C)cc(C)n4)cc3)c3ccccc3n2)cc1	NS1 function inh 14µM | Flu NS1 inh inactive
COc1ccccc1NCC(=O)N/N=C/c1cccnc1	NS1 function inh 3.2µM | Flu NS1 inh inactive
O=C(Nc1nc2ccc(S(=O)(=O)N3CCCCC3)cc2s1)c1ccncc1	NS1 function inh 10µM | Flu NS1 inh inactive
Cc1ccc(C(=O)CC(C(=O)O)c2cn(CCC#N)c3ccccc23)cc1 (stereo not given)	AmpC inh detg inconclusive, NS1 function inh inconclusive
CC(C)(C)OC(=O)N1CCC(CC2CC(c3cccc(Br)c3)=NO2)(C(=O)NCC2CCCCC2)CC1 (stereo not given)	NS1 function inh inconclusive | Flu NS1 inh inactive
O=C(Cc1cc(=O)[nH][nH]1)N/N=C/c1c(F)cccc1Cl	none (no result: NS1 function inh)
COc1ccc(C(=O)NC(=S)NNC(=O)c2cnccn2)cc1	none
Cc1cccc(C(=O)NC(=S)NNC(=O)c2ccccc2Cl)c1	AmpC inh detg inconclusive
N#CC(C#N)=Cc1cccn1-c1ccc(S(N)(=O)=O)cc1	NS1 function inh inconclusive | Flu NS1 inh inactive
CC(C)OCCCNC(=O)c1c(N)n(/N=C/c2ccccn2)c2nc3ccccc3nc12	NS1 function inh 8.9µM | Flu NS1 inh inactive
C=CCNC(=O)/C(C#N)=C/c1cn(-c2ccccc2)nc1-c1ccc(OC)c([N+](=O)[O-])c1	NS1 function inh inconclusive | Flu NS1 inh inactive
Cc1ccc(NC(=O)CN2C(=O)S/C(=C\c3cc(C)n(C)c3C)C2=O)cc1	none
COCCNC(=O)Cn1c(=O)n(Cc2ccc(C(=O)NCc3ccco3)cc2)c(=O)c2ccccc21	NS1 function inh inconclusive, SARS PLpro yeast inconclusive | Flu NS1 inh inactive
CCOc1ccc(-c2nn(CC(=O)NC3CCCCC3)c3c2cnc2ccc(C)cc23)cc1	none (no result: NS1 function inh, AMA1 RON2 block, AmpC no deterg, SARS PLpro yeast)
CCC(C)NC(=O)c1c(N)n(/N=C/c2ccccn2)c2nc3ccccc3nc12 (stereo not given)	NS1 function inh 11µM | Flu NS1 inh inconclusive
CC(=O)Nc1ccc(S(=O)(=O)Oc2ccc(C(=S)N3CCC(O)CC3)cc2)cc1	AmpC inh detg inconclusive, NS1 function inh inconclusive | Flu NS1 inh inactive
CCCOc1ccc(CN(C(=O)c2nc(SC(C)C)ncc2Cl)C2CCS(=O)(=O)C2)cc1 (stereo not given)	none (no result: NS1 function inh, AMA1 RON2 block, AmpC no deterg, SARS PLpro yeast)
CCSc1ccc(-c2nn(-c3ccccc3)cc2/C=C(/C#N)C(=O)NC)cc1	AmpC inh detg inconclusive
Cc1cc2cc(NC(=O)c3ccco3)ccc2[nH]1	NS1 function inh 2.51µM | Flu NS1 inh inconclusive
CC(C)c1nc2n[nH]c(N)c2c2c1CSC(C)(C)C2	NS1 function inh 5.6µM | Flu NS1 inh inactive
C1CCC(Nc2nnnn2C2CCCCC2)CC1	none
O=C(/C=N/O)NCCCN1CCOCC1	NS1 function inh inconclusive | Flu NS1 inh inactive
NNC(=O)COc1ccc(-c2n[nH]c(C(F)(F)F)c2-c2ccc(Br)cc2)c(O)c1	NS1 function inh 11.2µM | Flu NS1 inh inactive
Cc1cc(C)cc(NC(=O)CSc2nc3c(oc4ccccc43)c(=O)n2-c2ccccc2F)c1	none (no result: NS1 function inh, AMA1 RON2 block, AmpC no deterg, SARS PLpro yeast)
Cc1ccc(NC(=O)CCC(=O)N/N=C/c2coc3ccccc3c2=O)cc1	NS1 function inh 5.6µM | Flu NS1 inh inactive
O=C(Cn1c(=O)n(Cc2ccccc2)c(=O)c2ccccc21)NCc1ccco1	none
COc1cc(C(=S)N2CCCC2)cc(OC)c1O	NS1 function inh 3.98µM | Flu NS1 inh inactive
CCc1oc(C(=O)O)cc1CN(CC)CC	AmpC inh detg inconclusive (no result: AmpC no deterg, SARS PLpro yeast)
CC(=O)Nc1nc(-c2ccc3ccccc3c2)cs1	none
Cc1ccc(Cl)cc1NC(=O)COCc1cc(-c2ccco2)on1	none (no result: NS1 function inh, AMA1 RON2 block, AmpC no deterg, SARS PLpro yeast)
CCOC(=O)CSc1nc2ccc(NC(=O)COc3ccccc3C)cc2s1	none (no result: NS1 function inh, AMA1 RON2 block, AmpC no deterg, SARS PLpro yeast)
CC(=O)Nc1nc(C)c(-c2csc(Nc3cccc(C(C)=O)c3)n2)s1	none
COc1ccc(C2/C=C\CN(S(=O)(=O)c3ccc4ccccc4c3)CC(=O)N2Cc2ccc(F)cc2)cc1 (stereo not given)	NS1 function inh 2.82µM | Flu NS1 inh inactive | Flu PR8 replic inactive
COc1ccc(N2CCN(C(=O)CCS(=O)(=O)c3cc4c(cc3Cl)NC(=O)CO4)CC2)cc1	none (no result: NS1 function inh, AMA1 RON2 block, AmpC no deterg, SARS PLpro yeast)
CCOc1ccc(C(=O)Nc2cccc(C(=O)OCc3cc(=O)n4cc(C)sc4n3)c2)cc1	none (no result: NS1 function inh, AMA1 RON2 block, AmpC no deterg, SARS PLpro yeast)
CCN(CC)c1cc2c(c3c1ccn3C)C1CCC2O1 (stereo not given)	none (no result: AmpC inh detg, NS1 function inh, AmpC no deterg, SARS PLpro yeast)
Cc1ccc(N(CC(=O)Nc2cccc(C)c2)S(=O)(=O)c2cccc3nonc23)cc1	NS1 function inh 7.08µM | Flu NS1 inh inactive | Flu PR8 replic inactive
CS(=O)(=O)/C(C#N)=C/c1cccn1S(=O)(=O)c1ccccc1	none
O=C(Nc1nnc2n1CCS2)c1ccco1	NS1 function inh inconclusive | Flu NS1 inh inactive
CCn1c(N2CCN(CC(=O)c3c(C)n(C)c4ccc(OC)cc34)CC2)nc2c1c(=O)[nH]c(=O)n2C	NS1 function inh 11µM | Flu NS1 inh inactive
Cc1nc2ccc(NC(=O)c3ccco3)cc2nc1C	none
CCOC(=O)c1ccc(N2C(=O)c3n[nH]c(C)c3C2c2ccc(OC)cc2OC)cc1 (stereo not given)	NS1 function inh 5µM | Flu NS1 inh inactive
CCOC(=O)Cn1c(=O)n(CC2CCCO2)c2nc(-c3cc(OC)ccc3OC)nc(C(N)=O)c21 (stereo not given)	none (no result: NS1 function inh, AMA1 RON2 block, AmpC no deterg, SARS PLpro yeast)
O=C(C[n+]1cccc(C(=O)Nc2ccccc2)c1)c1ccc([N+](=O)[O-])cc1	NS1 function inh 2.5µM | Flu NS1 inh inactive | Flu PR8 replic inactive
COc1cccc(NC(=O)Cc2nnc(SCC(=O)c3ccccc3)n2C)c1	NS1 function inh 7.9µM | Flu NS1 inh inactive
CCCN(c1ccccc1F)S(=O)(=O)c1cc(-c2cc(C)no2)ccc1C	none (no result: NS1 function inh, AMA1 RON2 block, AmpC no deterg, SARS PLpro yeast)

Compound activity as filed in PubChem.
